Laboratory results reported in PubChem BioAssay AID1159580 (chemical genetic matrix, 2015).
About 2,000 (36%) of roughly 5,500 compounds were called active. Not shown: some 18% with an inconclusive outcome. Cut-off read from the data, not from the text of the source: active = normalized growth mostly below about 0.91 (no sharp cut-off); inconclusive = no clear call, values can overlap the other calls; inactive = mostly above about 0.92. This is one part of the list.

Experiment: chemical genetic growth profiling, strain panel (AID 1159580);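 note: tested at 20 µM; growth read once vehicle control cultures reached saturation at 30 °C; 1 = growth at the plate median or of vehicle wells; lower values mean less growth of the strain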
Conditions: growth OD

Measured: normalized growth

CC1=C(C(=O)O)N2C(=O)[C@@H](NC(=O)[C@H](N)C3=CCC=CC3)C2SC1 (some centres not stated)
inactive: S. cerevisiae deletion strains, locus YJR066W, strain TOR1, hits give low values 0.974 | S. cerevisiae deletion strains, locus YKL009W, strain mrt4, hits give low values 1 | S. cerevisiae deletion strains, locus YKL068W, hits give low values 0.979 | S. cerevisiae deletion strains, locus YKL085W, strain MDH1 (second series), hits give low values 0.978 | S. cerevisiae deletion strains, locus YKL085W, strain MDH1, hits give low values 0.978 | S. cerevisiae deletion strains, locus YKL160W, strain elf1, hits give low values 1 | S. cerevisiae deletion strains, locus YKR001C, strain vps1, hits give low values 0.994 | S. cerevisiae deletion strains, locus YKR026C, strain gcn3, hits give low values 1.02 | S. cerevisiae deletion strains, locus YKR091W, strain srl3, hits give low values 1.01 | S. cerevisiae deletion strains, locus YLL001W, strain dnm1, hits give low values 0.998 | S. cerevisiae deletion strains, locus YLL026W, hits give low values 1.02 | S. cerevisiae deletion strains, locus YLL041C, strain sdh2, hits give low values 1.02 | S. cerevisiae deletion strains, locus YLR027C, strain aat2, hits give low values 1.02 | S. cerevisiae deletion strains, locus YLR039C, strain RIC1, hits give low values 0.983 | S. cerevisiae deletion strains, locus YLR058C, strain SHM2, hits give low values 0.974 | S. cerevisiae deletion strains, locus YLR102C, strain apc9, hits give low values 1 | S. cerevisiae deletion strains, locus YLR113W, strain HOG1, hits give low values 0.968 | S. cerevisiae deletion strains, locus YLR221C, strain rsa3, hits give low values 1.02 | S. cerevisiae deletion strains, locus YLR258W, strain gsy2, hits give low values 1.03 | S. cerevisiae deletion strains, locus YLR262C, strain YPT6 (second series), hits give low values 1.04 | S. cerevisiae deletion strains, locus YLR262C, strain YPT6, hits give low values 0.924 | S. cerevisiae deletion strains, locus YLR268W, strain sec22, hits give low values 1 | S. cerevisiae deletion strains, locus YLR320W, strain mms22, hits give low values 1.01 | S. cerevisiae deletion strains, locus YLR330W, strain CHS5, hits give low values 0.986 | S. cerevisiae deletion strains, locus YLR342W, strain FKS1 (second series), hits give low values 1.03 | S. cerevisiae deletion strains, locus YLR342W, strain FKS1, hits give low values 1.01 | S. cerevisiae deletion strains, locus YLR357W, strain rsc2, hits give low values 1.04 | S. cerevisiae deletion strains, locus YLR370C, strain arc18, hits give low values 1.03 | S. cerevisiae deletion strains, locus YLR371W, strain rom2, hits give low values 0.999 | S. cerevisiae deletion strains, locus YLR384C, strain iki3, hits give low values 1.02 | S. cerevisiae deletion strains, locus YLR418C, strain cdc73, hits give low values 1.01 | S. cerevisiae deletion strains, locus YML016C, strain PPZ1, hits give low values 0.986 | S. cerevisiae deletion strains, locus YML032C, strain rad52, hits give low values 0.995 | S. cerevisiae deletion strains, locus YML120C, strain ndi1, hits give low values 1.02 | S. cerevisiae deletion strains, locus YML124C, strain tub3, hits give low values 0.995 | S. cerevisiae deletion strains, locus YMR058W, strain fet3, hits give low values 1.02 | S. cerevisiae deletion strains, locus YMR078C, strain ctf18, hits give low values 0.994 | S. cerevisiae deletion strains, locus YMR125W, strain sto1, hits give low values 0.996 | S. cerevisiae deletion strains, locus YMR129W, hits give low values 1.02 | S. cerevisiae deletion strains, locus YMR205C, strain PFK2, hits give low values 1.04 | S. cerevisiae deletion strains, locus YMR223W, strain ubp8, hits give low values 1.01 | S. cerevisiae deletion strains, locus YMR231W, strain pep5, hits give low values 1 | S. cerevisiae deletion strains, locus YMR263W, strain SAP30, hits give low values 1 | S. cerevisiae deletion strains, locus YMR307W, strain GAS1, hits give low values 0.933 | S. cerevisiae deletion strains, locus YNL067W, strain RPL9B, hits give low values 1.02 | S. cerevisiae deletion strains, locus YNL071W, strain lat1, hits give low values 1.02 | S. cerevisiae deletion strains, locus YNL153C, strain GIM3, hits give low values 1.02 | S. cerevisiae deletion strains, locus YNL183C, strain NPR1, hits give low values 0.933 | S. cerevisiae deletion strains, locus YNL209W, strain ssb2, hits give low values 1.03 | S. cerevisiae deletion strains, locus YNL233W, strain BNI4, hits give low values 1.03 | S. cerevisiae deletion strains, locus YNL248C, strain rpa49, hits give low values 1.05 | S. cerevisiae deletion strains, locus YNL250W, strain rad50, hits give low values 1 | S. cerevisiae deletion strains, locus YNL271C, strain bni1, hits give low values 1 | S. cerevisiae deletion strains, locus YNL298W, strain CLA4, hits give low values 0.999 | S. cerevisiae deletion strains, locus YNL307C, strain MCK1, hits give low values 0.995 | S. cerevisiae deletion strains, locus YNL322C, strain KRE1 (second series), hits give low values 1.01 | S. cerevisiae deletion strains, locus YNR049C, strain mso1, hits give low values 1.02 | S. cerevisiae deletion strains, locus YNR052C, strain pop2, hits give low values 0.996 | S. cerevisiae deletion strains, locus YOL012C, strain htz1 0.951 | S. cerevisiae deletion strains, locus YOL147C, strain pex11, hits give low values 0.997 | S. cerevisiae deletion strains, locus YOR001W, strain rrp6, hits give low values 1.02 | S. cerevisiae deletion strains, locus YOR061W, strain CKA2, hits give low values 0.968 | S. cerevisiae deletion strains, locus YOR069W, strain VPS5, hits give low values 0.976 | S. cerevisiae deletion strains, locus YOR070C, strain gyp1, hits give low values 1.02 | S. cerevisiae deletion strains, locus YOR080W, strain dia2, hits give low values 1.03 | S. cerevisiae deletion strains, locus YOR083W, strain WHI5, hits give low values 0.993 | S. cerevisiae deletion strains, locus YOR106W, strain vam3, hits give low values 1.04 | S. cerevisiae deletion strains, locus YOR136W, strain idh2, hits give low values 0.984 | S. cerevisiae deletion strains, locus YOR144C, strain elg1, hits give low values 0.995 | S. cerevisiae deletion strains, locus YOR184W, strain ser1, hits give low values 0.992 | S. cerevisiae deletion strains, locus YOR231W, strain MKK1, hits give low values 0.979 | S. cerevisiae deletion strains, locus YOR265W, strain rbl2, hits give low values 1.02 | S. cerevisiae deletion strains, locus YOR270C, strain vph1, hits give low values 1.07 | S. cerevisiae deletion strains, locus YOR290C, strain snf2, hits give low values 1.02 | S. cerevisiae deletion strains, locus YOR316C, strain cot1, hits give low values 0.991 | S. cerevisiae deletion strains, locus YPL051W, strain arl3, hits give low values 1.01 | S. cerevisiae deletion strains, locus YPL078C, strain atp4, hits give low values 1.02 | S. cerevisiae deletion strains, locus YPL106C, strain sse1, hits give low values 1.03 | S. cerevisiae deletion strains, locus YPL240C, strain hsp82, hits give low values 1.01 | S. cerevisiae deletion strains, locus YPL241C, strain CIN2, hits give low values 0.989 | S. cerevisiae deletion strains, locus YPL256C, strain CLN2, hits give low values 0.956 | S. cerevisiae deletion strains, locus YPR119W, strain clb2, hits give low values 0.995 | S. cerevisiae deletion strains, locus YPR141C, strain kar3, hits give low values 0.988 | S. cerevisiae deletion strains, locus YPR163C, strain tif3, hits give low values 0.995 | S. cerevisiae deletion strains, locus YPR167C, strain met16, hits give low values 0.998 | S. cerevisiae deletion strains, strain wtn01, hits give low values 1.04 | S. cerevisiae strains, strain wild type, hits give low values 0.985
